# Assay outcomes from PubChem.
# Sampled rows, rich in hits. Any-hit rate of the full collection: about 5.2%.
# Sfp PPTase inh – qHTS Assay for Inhibitors of Bacillus subtilis Sfp phosphopantetheinyl transferase (PPTase) | 4'-phosphopantetheinyl transferase ffp (Bacillus subtilis), Q9F4F7 | Biochemical Sfp PPTase activity, qHTS | Potency, µM, inactives show largest response in the series, negative = inhibition, hits mostly inhibitors | 3.5% of 310,000 active;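 also: the enzyme is Sfp with the accession as filed and its product quenches rhodamine fluorescence; potency is read from the fitted curve at half-maximal effect; 0% = enzyme reaction without inhibitor and -100% = no enzyme wells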
#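 Step 1, compound plus 15 nM Sfp-PPTase, 15 min, room temperature. Step 2, add rhodamine-CoA (5 uM) and BHQ-2-YbbR (12.5 uM). Step 3, read 525/598 nm fluorescence at 0 and 30 min.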
# Tau fibril ThT – qHTS for Inhibitors of Tau Fibril Formation, Thioflavin T Binding; Microtubule-associated protein tau (Homo sapiens), P10636; recombinant tau K18 P301L, heparin-induced fibrillization, ThT fluorescence; Potency, µM (titrated, usually from 57.4 µM), for inactives: at the top dose activity, negative = inhibition, hits mostly inhibitors; 2.1% of 270,000 active; AID 1460, 2008; also: potency is read from the fitted curve at half-maximal effect; nearly all actives have a fitted effect of over 55% in size
# Target sequence (P10636 561-689 P618L limits assumed): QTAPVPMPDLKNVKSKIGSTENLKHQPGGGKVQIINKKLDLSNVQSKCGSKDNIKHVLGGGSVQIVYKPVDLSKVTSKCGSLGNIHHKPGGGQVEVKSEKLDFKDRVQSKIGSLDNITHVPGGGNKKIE
#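 ThT emission at 510 nm, taken 1 hr after adding 30 uM dye, quantifies aggregates formed when 20 uM heparin acts on human tau K18 P301L for 6 hr at 37 C.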
# Tau FP inhib – qHTS for Inhibitors of Tau Fibril Formation, Fluorescence Polarization; 0.39% of 280,000 active; Microtubule-associated protein tau (Homo sapiens), P10636; K18 P301L tau heparin fibrillization, Alexa594 FP, 6 h; Potency, µM (titrated, usually from 57.7 µM), for inactives: at the highest dose activity, negative = inhibition, usual class: inhibitors; also: potency is read from the fitted curve at half-maximal effect; nearly all actives have a fitted effect of over 55% in size
#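 Human tau K18 […] P301L fragment, 15 uM unlabeled plus 0.24 uM Alexa 594-labeled tau (final), with compound and 20 uM heparin in 100 mM sodium acetate pH 7; 6 hr at 37 C, then Alexa 594 FP read.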
# Tau fluor counter – Counterscreen qHTS for Inhibitors of Tau Fibril Formation, Fluorescence Polarization; tau K18 P301L (four-repeat tau fragment) Alexa594 fluorescence, heparin fibrillization; Potency, µM (titrated, usually from 57.7 µM), without a hit: top-dose activity change, negative = decrease; 0.93% of 280,000 active; AID 1463, 2008; also: potency is read from the fitted curve at half-maximal effect; nearly all actives have a fitted effect of over 55% in size
#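 Human K18 P301L tau (15 uM unlabeled plus 0.24 uM Alexa 594-labeled, final) in 100 mM sodium acetate pH 7 was mixed with compound and 20 uM heparin and incubated 6 hr at 37 C.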
# Coupling enz – qHTS Assay for Inhibitors of Fructose-1,6-bisphosphate Aldolase from Giardia Lamblia: Coupling assay counterscreen; coupling enzyme system counterscreen, AmpLite Red fluorescence; activity change, negative = inhibition, % at 58.2 µM, hits read low; 0.67% of 290,000 active; in the data active = activity change below about -30%
#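 Final compound at 57.5 uM, incubated 10 min at RT with coupling enzyme reagent (glyceraldehyde-3-phosphate), then 20 min with substrate and AmpLite Red detection. Fluorescence read at 525/598 nm; tests interference with the coupling assay, not aldolase inhibition.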
# Starred values were filed as active, the others as inactive; u = inconclusive; x = no result given; [ ] = another dose, or the depositor's remark. Unless noted, calls follow the shape of the dose curve; as a rule, active = well fitted curve in the direction sought with a large enough effect; inconclusive = small, poorly fitted or top-dose-only effect, or another doubt; inactive = no such curve, though single readings can be large; an effect the other way counts as inactive or inconclusive. Unless noted, % is scaled to controls: 0 for no effect and ±100 for the full control effect.
SMILES,Sfp PPTase inh,Tau fibril ThT,Tau FP inhib,Tau fluor counter,Coupling enz
CC(=O)N1CCN(c2ccc(NCc3ccc(C)s3)cc2)CC1,50µM*,u,u,u,-23
Cc1ccc(NC(=O)CCc2c(C)nc3ncnn3c2C)cc1Cl,x,3%,-10%,-6%,x
O=C(O)C(Cc1cn[nH]n1)=NO,79µM*,-1%,0%,5%,-2
O=C(O)C1=C(CSc2nnnn2CS(=O)(=O)O)CS[C@@H]2[C@H](NC(=O)[C@H](O)c3ccccc3)C(=O)N12,79µM*,x,x,x,x
O=C(Nc1ccc(-c2cn3cccnc3n2)cc1)c1cc(Br)ccc1Cl,x,u,-7%,-15%,x
CC1CCN(C(=O)CN2c3ccc(C(C)C)cc3-c3ccccc3S2(=O)=O)CC1,x,0%,-11%,-4%,x
Brc1ccc(-c2csc(N/N=C/c3ccco3)n2)cc1,6%,16µM*,-13%,18µM*[quencher],-1
Cc1ncc(N=Nc2ccc(F)cc2)c(-c2ccc(Cl)cc2)n1,6%,-15%,12%,-17%,-2
CC1=C(C(=O)c2ccccc2)C(c2ccc(N3CCOCC3)cc2)NC(=O)N1 (stereo not given),-17%,25µM*,1%,-6%,1
Cc1ccc(C(=O)N/C(=C/c2ccco2)C(=O)Nc2cccc(C)c2)cc1,35µM*,u,-2%,-19%,-5
O=C(Nc1ccc(-c2csc(Nc3ccc(Cl)cc3)n2)cc1)c1cccc(C(F)(F)F)c1,16%,u,4%,4µM*[quencher],-3
COc1cc(/C=N\NC(=O)CN2CCOCC2)ccc1OCC(=O)Nc1ccc(C)c(C)c1,4%,u,-8%,-11%,4
CCN(CC)CCNC(=O)c1[nH]c2ccccc2c1Sc1ccc(Cl)cc1,x,4%,0%,-20%,x
CC(=O)c1ccc(NC(=O)CSc2nnc(-c3ccco3)c(-c3ccco3)n2)cc1,8.9µM*,4µM*,8.9µM*,u,-13
Nc1cc(S(=O)(=O)Nc2ccccc2Cl)ccc1N1CCCC1,-4%,-7%,14%,-24%,-1
Clc1cccc(CNc2cc(-c3ccccc3)nc3nncn23)c1,x,u,2%,12%,x
COC(=O)/C(C#N)=C/c1ccc(OC(=O)c2ccccn2)cc1,14µM*,u,7%,7%,-8
Cc1ccc(N(C)C(CNS(=O)(=O)c2ccccc2)c2ccccc2)cc1 (stereo not given),x,-16%,7%,u,x
CCOC(=O)CSc1nc2c(c(=O)[nH]c(=O)n2C)n1C/C=C(/C)Cl,50µM*,1%,0%,1%,1
Cn1nnc(NC(=S)NC(=O)c2cc3ccccc3o2)n1,50µM*,1%,-1%,10%,-7
COc1cccc(-n2cc(C(=O)Nc3ccccc3C(N)=O)c3ccccc3c2=O)c1,x,-6%,0%,-13%,x
CCOc1ccccc1Nc1nc(-c2sc(NC(=O)c3ccco3)nc2C)cs1,5%,u,7%,u,-1
NC(=O)c1sc2nc3c(c(-c4ccco4)c2c1N)CCCC3,-12%,u,10%,-17%,5
O=C1/C(=C\c2cc([N+](=O)[O-])ccc2O)SC(=S)N1Cc1ccc(Cl)cc1,u,x,x,x,5
COc1cccc(NC(=O)Cn2c(=O)n(-c3cccc(OC)c3)c(=O)c3sc4ccccc4c32)c1,x,15%,u,-22%,x
SMILES,Sfp PPTase inh,Tau fibril ThT,Tau FP inhib,Tau fluor counter,Coupling enz
Cc1ccccc1/C=C1\SC(=S)N(/N=C/c2cc([N+](=O)[O-])ccc2O)C1=O,-14%,25µM*,-13%,u,4
Cc1nnc(SCc2cc(=O)[nH]c(=S)[nH]2)s1,20µM*,-3%,-13%,0%,-5
CCOc1ccc(NC(=O)c2c(NC(=O)c3ccccc3Br)sc3c2CCC(C)C3)cc1 (stereo not given),x,14µM*,u,-23%,x
C=C1CCN(C(CC(C)C)C(=O)NN2CCOCC2)S(=O)(=O)c2ccccc21 (stereo not given),0%,x,x,x,1
C#CCOCCOCCOCCNc1nc(N2CCN(C(=O)[C@H](CCC(=O)O)n3cc(C(N)CO)nn3)CC2)nc(N2CCN(C(=O)[C@H](CCC(=O)O)n3cc(C(N)CC(C)C)nn3)CC2)n1 (stereo not given in full),89µM*,2%,-8%,10%,-4
CCCN1C(=O)/C(=C2/C=Cc3ccccc3N2CC)SC1=S,4%,u,1%,u,-5
COc1ccc(C(=O)OCC(=O)c2ccc(C3CCCCC3)cc2)cc1,-4%,-21%,u,-21%,1
CCN(CC)c1ccc(-c2sc(Nc3ccccc3)n[n+]2-c2ccc(F)cc2)cc1,56µM*,x,x,x,1
COc1ccc(-c2csc(Nc3ccc(C)cn3)n2)cc1OC,u,13µM*,11%,u,-4
COc1ccc(Nc2cc(C(=O)NCCCN3CCN(c4ccc(OC)cc4)CC3)c3ccccc3n2)cc1,x,14µM*,-2%,4µM*[quencher],x
CSCCOC(=O)C1=C(C)NC(=O)NC1c1ccc2c(c1)OCO2 (stereo not given),11%,x,x,x,5
CCOC(=O)C1C(C(=O)OC)=C(CC(C)C)c2ccccc2N1S(=O)(=O)C(F)(F)F (stereo not given),16%,-15%,-7%,-21%,-3
Cn1ccnc1C(=O)c1ccc(NN)c([N+](=O)[O-])c1,-11%,22µM*,-2%,u,0
CN(C)c1ccc(/C=C/C(=O)c2cccnc2)cc1,8%,5µM*,4%,u,-3
O=C(c1ccco1)N(Cc1cc2ccccc2[nH]c1=O)CC1CCCO1 (stereo not given),14%,-9%,5%,-2%,0
COc1cccc(C2SCC(=O)N2c2ccc(Cl)cc2)c1OC (stereo not given),-1%,1%,u,1%,2
COc1ccc2c(C)cc3n[nH]c(=S)n3c2c1,16µM*,u,5%,-22%,2
CC[n+]1c(/C=C2/C=C(C)CC(C)C2)sc2ccccc21 (stereo not given),45µM*,u,-12%,-19%,-5
CCCc1ccc(C2=Nn3c(nnc3C(C)C)SC2)cc1,22µM*,x,x,x,1
COc1cc(NS(=O)(=O)c2ccc(NC(=S)Nc3ccccc3)cc2)nc(OC)n1,-1%,x,x,x,x
CCNC(=S)N(CCc1c(C)[nH]c2ccc(Cl)cc12)Cc1ccco1,21%,-17%,u,13µM*[quencher],-1
